# Results: a collection of fitness landscapes (doi:10.1016/j.celrep.2020.107928)
# Over roughly 81,000 sequences, “one-hybrid fitness for binding NBS DNA” has its median near -0.1; the highest 2% begin near 0.36. This excerpt belongs to a sample that is enriched for the highest values.
# B1: Caulobacter ParB omega fusion; a variant is named by its letters at X, in order, B8GW30 (parent)
# chain: MESVVVGEPGMSEGRRGLGRGLSALLGEVDAAPAQAPGEQLGGSREAPIEILQRNPDQPRRTFREEDLEDLSNSIREKGVLQPILVRPSPDTAGEYQIVAGERAWRAAQRAGLKTVPIMVRELDDLAVLEIGIIENVQRADLNVLEEALSYKVLMEKFERTQENIAQTIGKSXSHVANXMRLLXLPDEVQSYLVSGELTAXHARAIAAAADPVALAKQIIEGGLSVRETEALARKAPNLSAGKSKGGRPPRVKDTDTQALESDLSSVLGLDVSIDHRGSTGTLTITYATLEQLDDLCNRLTRGI
# Variants of: B1
# Assay: one-hybrid fitness for binding NBS DNA (the Noc-binding site; scaled: cognate 1, non-cognate 0); higher = stronger binding
# Settings: with NBS DNA site
# Procedure, shortened: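 On M9-minus-histidine containing 0.1 mM IPTG and 5 mM 3-AT, E. coli USO cells with a HIS3 reporter, site 19 bp from the promoter, grew 48 hours at 37°C to select Caulobacter ParB libraries randomised at four specificity codons. Plasmids from before and after were Illumina-sequenced, with three replicate libraries pooled and variants under 10 reads left out. Fitness is the log change in variant-to-wild-type read ratio, rescaled against cognate and non-cognate.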
row,Variant,one-hybrid fitness for binding NBS DNA
1,HFHL,≤ 0.2
2,QSEF,≤ 0.2
3,TASS,≤ 0.2
4,DAGG,≤ 0.2
5,DEKT,≤ 0.2
6,QTLD,≤ 0.2
7,QTLP,≤ 0.2
8,QPCS,≤ 0.2
9,QCCS,0.393
10,QTLS,0.426
11,QSCS,0.296
12,ERTA,≤ 0.2
13,TLTL,≤ 0.2
14,EMRG,≤ 0.2
15,RPNS,≤ 0.2
16,RLND,≤ 0.2
17,RMNP,≤ 0.2
18,RMNS,0.481
19,RCNS,0.557
20,RLNS,0.493
21,RSNS,0.508
22,RLDS,≤ 0.2
23,RSND,≤ 0.2
24,RMDS,≤ 0.2

row,Variant,one-hybrid fitness for binding NBS DNA
1,RFNS,0.331
2,RSDS,≤ 0.2
3,PYGH,≤ 0.2
4,TCDT,≤ 0.2
5,SICL,≤ 0.2
6,ITNT,≤ 0.2
7,QLLN,≤ 0.2
8,QLVR,0.34
9,QCKR,1.08
10,QSKP,0.229
11,QLKM,0.318
12,QGKR,0.358
13,QSKD,0.203
14,QPKP,≤ 0.2
15,QEKR,0.285
16,QDKR,0.32
17,QLKR,0.932
18,QPKR,0.405
19,QSKR,0.979
20,AWRM,≤ 0.2
21,VLCG,≤ 0.2
22,GDPR,≤ 0.2
23,GMNC,≤ 0.2
24,GYHN,≤ 0.2

row,Variant,one-hybrid fitness for binding NBS DNA
1,GMFV,≤ 0.2
2,GDMV,≤ 0.2
3,PAFV,≤ 0.2
4,GFQR,≤ 0.2
5,KNLN,≤ 0.2
6,QAKR,0.982
7,QIKR,0.853
8,QIVR,0.271
9,QAKG,0.313
10,QAVR,0.358
11,QIIR,≤ 0.2
12,SPHS,≤ 0.2
13,GILL,≤ 0.2
14,CSWG,≤ 0.2
15,VYLS,≤ 0.2
16,RVRN,≤ 0.2
17,RVCT,0.433
18,RVCY,≤ 0.2
19,RVYS,0.351
20,RVCN,≤ 0.2
21,RVCS,0.444
22,RVCP,≤ 0.2
23,RVCM,≤ 0.2
24,RVRS,0.577

row,Variant,one-hybrid fitness for binding NBS DNA
1,RVCD,≤ 0.2
2,RVCR,0.436
3,RVCH,≤ 0.2
4,TIPT,≤ 0.2
5,LYLM,≤ 0.2
6,HSTN,≤ 0.2
7,QSVS,0.228
8,QRKP,0.404
9,QPVS,0.202
10,NRKS,≤ 0.2
11,QCVS,0.381
12,QRVS,0.561
13,QRKS,0.778
14,DRKS,≤ 0.2
15,ANSS,≤ 0.2
16,LCGR,≤ 0.2
17,TETQ,≤ 0.2
18,TNPC,≤ 0.2
19,YPLP,≤ 0.2
20,YFGS,≤ 0.2
21,QNIT,≤ 0.2
22,ATQS,≤ 0.2
23,NPLV,≤ 0.2
24,WWKR,0.203

row,Variant,one-hybrid fitness for binding NBS DNA
1,QRVD,≤ 0.2
2,QRKN,0.573
3,QRVH,0.387
4,QRPH,≤ 0.2
5,QCKD,0.337
6,QRVN,0.259
7,QRKD,0.377
8,QRKH,0.766
9,QRVP,≤ 0.2
10,QPKH,≤ 0.2
11,EGSD,≤ 0.2
12,SHRM,≤ 0.2
13,SFTP,≤ 0.2
14,GMTV,≤ 0.2
15,AWKC,≤ 0.2
16,HLVG,≤ 0.2
17,QNYP,≤ 0.2
18,MSYR,≤ 0.2
19,KGQY,≤ 0.2
20,LHCR,≤ 0.2
21,RKVV,≤ 0.2
22,RPMF,≤ 0.2
23,YCQV,≤ 0.2
24,FVKY,≤ 0.2

row,Variant,one-hybrid fitness for binding NBS DNA
1,QRHG,0.403
2,QPHG,≤ 0.2
3,QSHM,≤ 0.2
4,QRHC,0.437
5,QSHC,≤ 0.2
6,QCHC,0.238
7,QCHM,≤ 0.2
8,QCHQ,0.269
9,QRHM,0.438
10,QRHQ,0.431
11,QSHQ,≤ 0.2
12,QCHG,≤ 0.2
13,TMAD,≤ 0.2
14,KMQL,≤ 0.2
15,QRHP,0.303
16,QCHH,0.333
17,QRHN,0.437
18,QPHH,≤ 0.2
19,QRHI,0.358
20,QRHD,0.294
21,QRHH,0.61
22,QRHF,0.347
23,QRHS,0.718
24,ATVR,≤ 0.2

row,Variant,one-hybrid fitness for binding NBS DNA
1,ASPP,≤ 0.2
2,AERS,≤ 0.2
3,AVLE,≤ 0.2
4,HTYV,≤ 0.2
5,WTPE,≤ 0.2
6,PKNM,≤ 0.2
7,VQKH,≤ 0.2
8,SIHM,≤ 0.2
9,DQIS,≤ 0.2
10,AINC,≤ 0.2
11,PFAM,≤ 0.2
12,REKR,0.228
13,RRVR,0.699
14,ERKR,0.275
15,RRKR,0.929
16,NEMS,≤ 0.2
17,SEDT,≤ 0.2
18,RTFF,≤ 0.2
19,RRYV,0.254
20,RCEV,≤ 0.2
21,RRNV,0.456
22,RNYV,≤ 0.2
23,RCNV,≤ 0.2
24,RCKV,0.23

row,Variant,one-hybrid fitness for binding NBS DNA
1,RRVV,0.229
2,RCRV,0.257
3,RRDV,0.223
4,RNEV,0.385
5,RRKV,0.694
6,RRRV,0.655
7,AVRK,≤ 0.2
8,KHMG,≤ 0.2
9,LTMT,≤ 0.2
10,MTLT,≤ 0.2
11,VSMY,≤ 0.2
12,WPTG,≤ 0.2
13,TWNS,≤ 0.2
14,VPYS,≤ 0.2
15,QQKW,0.382
16,QQDW,≤ 0.2
17,QQRW,0.373
18,QQYW,≤ 0.2
19,QQVW,≤ 0.2
20,QQFW,≤ 0.2
21,PDLF,≤ 0.2
22,GASG,≤ 0.2
23,IEFV,≤ 0.2
24,HVSS,≤ 0.2

row,Variant,one-hybrid fitness for binding NBS DNA
1,QRRQ,0.496
2,QRYQ,0.35
3,QPRQ,≤ 0.2
4,QTRQ,0.581
5,QSDQ,≤ 0.2
6,QCRQ,0.527
7,QSRQ,0.413
8,QHRQ,0.33
9,QSYQ,≤ 0.2
10,QTYQ,≤ 0.2
11,QRIQ,≤ 0.2
12,QTCQ,≤ 0.2
13,AGTH,≤ 0.2
14,MNRA,≤ 0.2
15,FAPL,≤ 0.2
16,KVYR,≤ 0.2
17,IVTS,≤ 0.2
18,MDCS,≤ 0.2
19,CHRG,≤ 0.2
20,PCMS,≤ 0.2
21,KLNI,≤ 0.2
22,PANI,≤ 0.2
23,HTQS,≤ 0.2
24,DLLT,≤ 0.2

row,Variant,one-hybrid fitness for binding NBS DNA
1,QMLQ,≤ 0.2
2,QMRQ,0.437
3,QKNQ,0.245
4,QKRQ,0.415
5,QKSQ,≤ 0.2
6,QMSQ,0.242
7,WNMG,≤ 0.2
8,PCVV,≤ 0.2
9,QGRA,≤ 0.2
10,TPPQ,≤ 0.2
11,QTAT,0.595
12,QTAF,≤ 0.2
13,QTFC,≤ 0.2
14,QTAG,≤ 0.2
15,QTFT,0.515
16,QTFM,≤ 0.2
17,MPRS,≤ 0.2
18,QVPV,≤ 0.2
19,YMPV,≤ 0.2
20,QCQA,0.372
21,QHQA,0.315
22,QAQA,0.252
23,QRQA,0.611
24,QPQA,≤ 0.2

row,Variant,one-hybrid fitness for binding NBS DNA
1,QSQA,0.248
2,RSSR,0.437
3,RFSR,0.248
4,RSSN,≤ 0.2
5,RPSR,≤ 0.2
6,RSSH,≤ 0.2
7,RCSR,0.527
8,CVPS,≤ 0.2
9,VSVV,≤ 0.2
10,PVFF,≤ 0.2
11,GQRG,≤ 0.2
12,KRFA,0.277
13,KRNA,0.384
14,KRVA,≤ 0.2
15,KCNA,≤ 0.2
16,KCKA,≤ 0.2
17,KRRA,0.524
18,KRDA,≤ 0.2
19,KRYA,0.313
20,KRKA,0.552
21,QDQP,≤ 0.2
22,VKIM,≤ 0.2
23,TAPS,≤ 0.2
24,DPGG,≤ 0.2

row,Variant,one-hybrid fitness for binding NBS DNA
1,TPCF,≤ 0.2
2,YQMR,≤ 0.2
3,QCYH,0.257
4,QCRH,0.693
5,QSYH,≤ 0.2
6,QPRH,≤ 0.2
7,QSRP,0.242
8,QSRH,0.535
9,HHWC,≤ 0.2
10,RCYR,0.518
11,RFDR,≤ 0.2
12,RSYR,0.381
13,RFRR,0.486
14,RCRR,0.77
15,RCDR,0.255
16,RPRR,≤ 0.2
17,RSIR,0.207
18,RSPR,≤ 0.2
19,RDRR,≤ 0.2
20,RPYR,≤ 0.2
21,RFYR,≤ 0.2
22,RPCV,≤ 0.2
23,MHMS,≤ 0.2
24,FEYF,≤ 0.2

row,Variant,one-hybrid fitness for binding NBS DNA
1,SDMT,≤ 0.2
2,MIYS,≤ 0.2
3,TKTV,≤ 0.2
4,PMHR,≤ 0.2
5,LLCI,≤ 0.2
6,RSRP,≤ 0.2
7,RSRR,0.664
8,QQPL,≤ 0.2
9,PLCI,≤ 0.2
10,GLAR,≤ 0.2
11,HQST,≤ 0.2
12,TWRR,≤ 0.2
13,QYGK,≤ 0.2
14,QYLP,≤ 0.2
15,QYPR,0.27
16,QYIR,0.346
17,QYYR,0.466
18,QYNT,0.488
19,QYGC,≤ 0.2
20,QYDT,0.272
21,QYLR,0.436
22,QYLS,0.256
23,QYNP,≤ 0.2
24,QYGT,0.421
